# Screens: PubChem BioAssay, several laboratories
# Most compounds without a hit are left out; they make up all but 3.4% or so of the library.
# hcDAF12 agonist = H. contortus DAF-12 nuclear receptor activators, primary screen, cell-based, luminescence, HEK293, lit1-tk-luc reporter | HEK293 hcDAF-12 lit1-tk-luc reporter; 0% DMSO, 100% Δ7-dafachronic acid | activation, % at 6.8 µM | actives 1.4% (n = 370,000);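 active = activation above the mean of all tested compounds plus 3 SD, cut at about 5.5% in these data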;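 also: 100% = response to 3 µM Δ7-dafachronic acid high control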
# APP 5'UTR act = activators of APP 5'UTR luciferase reporter, primary screen, SH-SY5Y cells | SH-SY5Y APP 5'UTR luciferase reporter, luminescence; zero percent = DMSO vehicle wells | activation, % at 2 µM | actives 1% (n = 190,000);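 active = activation above a set limit, based on mean plus 3 SD of controls, cut at about 140% in these data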
# ssDAF12 agonist = S. stercoralis DAF-12 nuclear receptor activators, primary screen, cell-based, luminescence, HEK293, GRIP1 co-expression, lit1-tk-luc; HEK293 ssDAF-12/GRIP1 lit1-tk-luc reporter; % of 3 µM dafachronic acid response; activation, % at 6.8 µM; actives 1% (n = 370,000); AID 652126, 2013;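 active = activation above the mean over all tested compounds plus 3 SD, cut at about 0.9% in these data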;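 also: 0% = DMSO-only wells and 100% = 3 µM delta7-dafachronic acid wells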
# hgDAF12 agonist = H. glycines DAF-12 receptor agonists, primary screen, cell-based, luminescence, HEK293, GAL4 fusion, UAS-luciferase; HEK293 GAL4-hgDAF12 UAS-luciferase reporter, agonist luminescence; normalized to butyrate control; activation, % at 6.8 µM; actives 1.8% (n = 370,000); AID 687014, 2013;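 active = activation above a cutoff set at the mean of all screened compounds plus 3 SD, cut at about 10% in these data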;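 also: 0% = DMSO wells and 100% = sodium butyrate wells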
# NF-kB neuron act = activators of NF-kB expression in neurons, primary screen, cell-based, HTS | actives 1.6% (n = 190,000) | fold change at 12.5 µM | human neuronal cells, NF-kB reporter expression; active compounds read high | AID 1239, 2008; in the data active = fold change above about 3.3
# Active calls of the source: *; x = no result shown.
SMILES,hcDAF12 agonist,APP 5'UTR act,ssDAF12 agonist,hgDAF12 agonist,NF-kB neuron act
COc1ccccc1/C=C/C(=O)c1ccccc1,1,x,0,13*,x
Cc1c(C(=O)Nc2ccccc2F)sc2nc3n(c(=O)c12)CCC3,3,x,0,11*,x
O=C(Nc1ccccn1)c1cccc(S(=O)(=O)N2CCCc3ccccc32)c1,-1,x,-1,1,x
O=C1c2ccccc2-c2nnc(-c3ccc(O)cc3)cc21,5.9*,120,0,11*,2.4
Cc1nn(CC(=O)Nc2cccc(Cl)c2)c(=O)c2cc(-c3ccccc3)nn12,0,x,-1,2,x
Cc1ccc(Cc2c(-c3cccc(Cl)c3)nc3ccc(Br)cn23)cc1,0,x,0,11*,x
CCOc1ccc(C(=O)NCCCCNC(=O)c2ccc(OCC)cc2)cc1,0,x,-2,6,x
Cc1ccc(NC(=O)COc2ccc3c(c2)CCC3)nc1,0,x,0,11*,x
O=C(O)c1ccc2c(c1)C(=O)/C(=C\c1ccco1)C2=O,1,-11,-1,0,1.3
Nn1c(SCC(=O)Nc2ccccc2-c2ccccc2)nnc1-c1cc(-c2ccccc2)n[nH]1,0,x,-1,1,x
Cc1ccc(N(C)S(=O)(=O)c2cccc(C(=O)Nc3nc4ccccc4[nH]3)c2)cc1,-3,-5,-2,-3,1.1
COC(=O)[C@]12C[C@H](CC(=O)NCC34CC5CC(CC(C5)C3)C4)C(=O)N(Cc3ccc4c(c3)OCO4)C1=C[C@H](C(C)C)O[C@@H]2C1CC1,-3,x,0,-2,x
COc1ccc(OC)c(C2c3[nH]c4ccccc4c3C[C@H]3C(=O)N(C4CC4)CC(=O)N23)c1 (stereo partly drawn),5.8*,x,0,2,x
Brc1ccc(-c2nn3c(-c4ccccc4)nnc3s2)o1,-2,x,-1,3,x
COc1ccc(CSc2nnc(SCC(=O)Nc3ccc(S(N)(=O)=O)cc3)s2)cc1,-3,x,-1,1,x
COc1ccc2c(c1)CCCN2C(=O)C1CCCN(S(=O)(=O)c2cc(OC)ccc2OC)C1 (stereo not drawn),-1,x,-2,-1,x
Cc1cccc(OC(C)CCN2CCC(C(O)(c3ccccc3)c3ccccc3)CC2)c1 (stereo not drawn),3,x,-1,-3,x
CN(CCCOC(=O)c1cccs1)C1CN(Cc2cn(Cc3ccccc3Cl)nn2)S(=O)(=O)C1 (stereo not drawn),-2,x,-1,1,x
COc1ccccc1CCc1nnc(CCC(=O)N(C)Cc2cccc3cnccc23)o1,1,38,-1,11*,2.1
COc1nc(OC)nc(N2CCC(C(=O)NCc3ccccc3OC)CC2)n1,-2,x,0,4,x
Cn1c(SCC(=O)Nc2ccccc2-c2ccccc2)nnc1-c1cnccn1,-3,x,-1,2,x
CCCc1nc2c3ccccc3ccn2c1Cc1ccccc1OC,3,x,0,6,x
Cn1c(=O)c(C(=O)NCCc2ccccc2)c(O)c2ccccc21,6.3*,x,1.7*,1,x
Cc1nc2ccc(NC(=O)c3ccc4ccccc4n3)cc2s1,3,76,-1,3,2.3
CCOC(=O)[C@@]12CCCC3=C1N(CCC3)C(=O)[C@H]2CC(=O)NCCc1ccccc1OC,-2,x,-1,-3,x
SMILES,hcDAF12 agonist,APP 5'UTR act,ssDAF12 agonist,hgDAF12 agonist,NF-kB neuron act
Cc1ccc(NCCC(=O)c2cccs2)cc1,5,22,1.4*,12*,0.88
CCn1ncc(/C=N/NC(=O)c2ccc3c(c2)OCO3)c1C,0,-7,-1,12*,1.2
c1ccc(C2CSc3ccccc3N2)cc1 (stereo not drawn),5.6*,x,0,6,x
O=C(NP(=O)(N1CCOCC1)N1CCOCC1)C1=C(N2CCOCC2)/C(=C\c2ccccc2)CC1,2,18,-1,-2,0.98
O=C(NNc1nc2c(F)cccc2s1)c1cc(=O)c2ccccc2o1,6.2*,25,0,3,1.4
Cc1nc(-c2ccc(NC(=O)C3CC3)cc2)cs1,3,x,0,9,x
CN(C)S(=O)(=O)c1cccc(C(=O)NCCc2ccccc2)c1,6.0*,156*,0,9,2.5
CO[C@H]([C@H](C)/C=C/N(C)C=O)[C@@H](C)C(O)CC[C@H](C)[C@H](O)[C@H](C)[C@H]1OC(=O)/C=C/C(C)=C/C[C@H](O)C[C@@H]2C=CC[C@@H](C[C@H](OC)[C@@]3(CO3)[C@@H](OC)C[C@@H](OC)[C@@H]1C)O2 (stereo partly drawn),-4,x,-2,-8,x
O=C(Nc1ccc(Cl)cc1)Nc1ccccc1C(=O)O,4,119,0,10,4.5*
Cc1cccc(NC(=O)Nc2ccccc2C(=O)N2CCCC2)c1,-1,x,0,-1,x
COc1cccc(NC(=O)c2ccccc2F)c1,3,x,-1,11*,x
Cn1cc([C@]2(O)C(=O)Nc3ccc(F)cc32)c2ccccc21,2,x,1.2*,2,x
Cc1ccc(Nc2nc3c(c(=O)[nH]2)CCCC3)cc1,1,12,0,3,2
CC(=O)Nc1ccc(NC(=O)c2cc(-c3cc(C)c(C)cc3O)n[nH]2)cc1,0,x,-1,-1,x
COC(=O)Cc1ccc2c3ccccc3n(C)c2c1,5.8*,3,-1,4,1.6
O=C(NNC1=C(C(=O)C(F)(F)F)CCC1)c1cccc(Cl)c1,2,8,-1,13*,1.4
COc1cc(SC)ccc1C(=O)NNC(=O)c1cc(C)oc1C,4,x,0,13*,x
O=C(c1cc2cc(F)ccc2[nH]1)N1CCC(Cc2ccccc2)CC1,5,x,0.9*,1,x
Cc1ccc(Cl)cc1NC(=O)COC(=O)Cn1cnc2c1c(=O)n(C)c(=O)n2C,5,22,-2,-1,1
Cc1cc(=O)oc2cc(NC(=O)c3cc(F)ccc3F)ccc12,0,x,-1,3,x
CCN1CCN(c2ccc(NC(=O)c3cc4ccccc4cc3OC)cc2C)CC1,0,x,-1,11*,x
O=C(Nc1cccc(-c2nc3cc(Cl)ccc3o2)c1)C1CCCO1 (stereo not drawn),1,x,-2,5,3.4*
COc1cc(/C=N/NS(=O)(=O)c2ccc(C)cc2)ccc1OCc1ccc(C(=O)O)cc1,3,-33,0,13*,2.8
O=c1[nH]c2ccc(S(=O)(=O)N3CCCC3)cc2o1,1,x,-1,-1,x
CC1CCCCN1C(=O)c1cc(-c2ccc3c(c2)OCO3)on1 (stereo not drawn),5,x,0,11*,x
COc1cccc(NC(=O)CSc2nc3c([nH]c4ccccc43)c(=O)n2C)c1,6.4*,-15,0,5,1
C=CCNc1nc(Cl)nc(Nc2ccc(OC)cc2)n1,2,12,1.3*,4,1.4
